Screening results from PubChem BioAssay.
ELG1 genotoxic = induces genotoxicity in HEK293T cells with luciferase-tagged ELG1; HEK293T ELG1-luciferase reporter, luminescence, 16 h; Potency, µM (titrated, usually from 46 µM), for inactives: at the top dose activity change, positive = activation, usual class: activators; 1.3% of 330,000 active; also: % of control where 0% means no effect; nearly all actives have a fitted effect of over 60% in size
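HEK293T cells expressing luciferase-tagged ELG1 were exposed to compound or DMSO vehicle for 16 hr at 37 °C and 5% CO2. Luciferase activity was then measured with ONE-Glo after 30 min at room temperature.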
Luc counter = Kinase-Glo luciferase inhibition (counter-screen) | Q27757 | Kinase-Glo luciferase, ATP luminescence, 8 min | Potency, µM (titrated, usually from 38.3 µM), for inactives: at the top dose activity change, negative = inhibition, actives largely listed as inhibitors | 0.28% of 200,000 active; also: % is scaled to controls: 0 for no effect and ±100 for the full control effect; nearly all actives have a fitted effect of over 60% in size
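Luminescence was the read-out, taken after 8-minute incubation at ambient temperature. Luciferase turned over luciferin with 10 uM ATP in imidazole pH 7.2 buffer containing KCl, MgCl2, Tween 20 and BSA.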
FLuc counter = counter-screen for miR-21 project: firefly luciferase inhibitors or activators. purified FLuc, Km substrates, luminescence inhibition. 6.9% of 360,000 active. Potency, µM (doses to about 57.5 µM), for the others: top-dose activity change, negative = inhibition, usual class: inhibitors. AID 588342. P08659;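 also: plate controls were vehicle for no effect and reference inhibitor for full effect; nearly all actives have a fitted effect of over 55% in size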
Target sequence (P08659 whole entry, looked up): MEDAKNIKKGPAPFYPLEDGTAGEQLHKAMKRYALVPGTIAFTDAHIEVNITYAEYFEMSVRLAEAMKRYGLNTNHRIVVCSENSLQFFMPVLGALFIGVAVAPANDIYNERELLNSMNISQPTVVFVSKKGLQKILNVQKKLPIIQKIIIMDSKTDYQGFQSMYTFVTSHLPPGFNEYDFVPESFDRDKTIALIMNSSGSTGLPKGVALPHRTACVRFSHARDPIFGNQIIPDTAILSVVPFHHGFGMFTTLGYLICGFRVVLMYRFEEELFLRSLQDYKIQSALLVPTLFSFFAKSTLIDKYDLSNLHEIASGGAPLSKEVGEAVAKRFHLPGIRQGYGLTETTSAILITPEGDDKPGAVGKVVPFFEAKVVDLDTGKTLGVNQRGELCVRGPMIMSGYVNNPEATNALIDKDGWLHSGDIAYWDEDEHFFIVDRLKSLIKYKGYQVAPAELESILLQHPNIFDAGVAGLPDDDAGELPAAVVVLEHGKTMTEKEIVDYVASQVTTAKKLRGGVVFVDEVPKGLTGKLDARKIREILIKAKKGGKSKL
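Purified P. pyralis luciferase, 10 nM final, with Km-level 10 uM D-luciferin and 10 uM ATP in 50 mM Tris acetate pH 7.5, 10 mM Mg acetate, 0.01% Tween-20, 0.05% BSA; 6-point qHTS titration about 60 µM downward; luminescence read.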
Rab9 promoter act = Rab9 promoter activation; Huh7 Rab9 promoter-luciferase reporter, luminescence, 24 h; Potency, µM (top dose mostly 9.22 µM), inactives show at the highest dose activation, negative = inhibition, most hits filed as activators; 2.8% of 320,000 active; also: % of control where 0% means no effect; nearly all actives have a fitted effect of over 60% in size
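Quantitative HTS format; Huh7 Rab9-luciferase reporter cells (1500/well) receive compound 2 h post-plating, incubate 24 h at 37 °C, then get luciferase reagent for 10 min before luminescence reading.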
SMN2 splice enh = SMN2 splice variant enhancement; HEK293 SMN2-luciferase splicing reporter, luminescence, 30-36 h; Potency, µM (series often up to 46.1 µM), for inactives: at the highest dose activity change, positive = activation, hits mostly activators; 2.8% of 210,000 active; AID 1458; also: % of control where 0% means no effect; nearly all actives have a fitted effect of over 55% in size
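qHTS luciferase splicing reporter: luminescence rises when SMN2 exon 7 is included in transfected HEK293 cells. Compound exposure lasted 30-36 h at 37C, with 4.5 mM final sodium butyrate as control, followed by a ONE-Glo read.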
NPC1 prom act = NPC1 promoter activation. AID 485313. 2.4% of 320,000 active. Huh7 NPC1 promoter luciferase reporter, 24 h. Potency, µM (doses to about 9.22 µM), without a hit: at the highest dose activation, usual class: activators; also: % of control where 0% means no effect; nearly all actives have a fitted effect of over 60% in size
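Huh7 reporter cells (NPC1 promoter driving luciferase) are dosed with compound for 24 h at 37 °C, 5% CO2; luciferase detection reagent is then added and luminescence measured after 10 min at ambient temperature.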
The depositor's hits bear a star; ? = inconclusive; · = not tested or not shown; ! = repeats disagree; [ ] = another dose, or the depositor's remark. This is a sample that favours compounds with a hit; in the whole collection about 7.5% have one here. Calls follow the shape of the dose curve; as a rule, active = well fitted curve in the direction sought with a large enough effect; inconclusive = small, poorly fitted or top-dose-only effect, or another doubt; inactive = no such curve, though single readings can be large; an effect the other way counts as inactive or inconclusive. Potency is read from the fitted curve at half-maximal effect.

SMILES	ELG1 genotoxic	Luc counter	FLuc counter	Rab9 promoter act	SMN2 splice enh	NPC1 prom act
Cc1cc(NC(=O)C(C)C)ncc1NC(=O)c1ccccn1	?	-3.3%	?	3.16µM*	12.6µM*	?
O=C(COc1ccc2ccccc2c1Br)N1CCCC1	?	·	?	?	·	18.9%
CCCS(=O)(=O)Nc1cc2c(cc1NCc1ccccc1)n(C)c(=O)n2C	·	·	?	·	5.62µM*	·
Clc1ccc2nc(-c3ccccc3)cn2c1	0.92µM*	·	0.477µM*	0.398µM*	·	0.398µM*
CCOC(=O)c1ccc(NCc2nc3ccccc3n2C)cc1	27.3%	·	?	3.16µM*	·	3.16µM*
CCOC(=O)/C(C#N)=C/c1ccc(OC)c(OC)c1	-1.0%	3.8%	1.5%[2.3 µM]	-0.8%	·	-3.6%
Nc1c(C(=O)c2ccc(Cl)cc2)sc2nsc(SCCN3CCOCC3)c12	-7.3%	·	-9.9%	-4.2%	·	11.2%
O=C(O)CCN1C(=O)/C(=C\c2cccc(OCC(=O)Nc3ccc(Cl)cc3)c2)SC1=S	1.8%	·	16.9µM*	28.8%	·	27.2%
COc1ccc(/C(C)=N/Nc2ccc(C(=O)O)cc2)c(OC)c1	?	-2.3%	7.57µM*	1.78µM*	15.8µM*	?
CCOc1ccc(-c2cc(NC(=O)Nc3ccccc3Cl)c(C(=O)OC)s2)cc1	·	·	8.49µM*	·	29.1%	·
CC(=O)N1CCc2cc(Br)cc(S(=O)(=O)N3CCC(C)CC3)c21	·	·	-2.1%	·	4.2%	·
COc1cccc(C(C(=O)NCc2ccccc2)N(C(=O)c2csnn2)C2CC2)c1 (stereo not given)	-3.0%	·	2.2%	-5.1%	·	-8.7%
COc1ccc(-c2nc(C#N)c(NCCCn3ccnc3)o2)cc1OC	?	16.8%	15.1µM*	20.2%	6.31µM*	24.0%
O=C(CSc1nnc(-c2ccc(O)cc2)o1)Nc1ccc2c(c1)OCCO2	15.4%	-1.4%	?	3.98µM*	15.8µM*	3.16µM*
O=C(Nc1cccc(NC(=O)c2ccco2)c1)c1ccc([N+](=O)[O-])cc1	-2.3%	·	2.6%	-7.4%	·	-2.9%
Cc1ccnc(SCC(=O)c2ccc(Br)cc2)c1C#N	11.9%	-0.7%	21.3µM*	2.82µM*	14.1µM*	3.55µM*
CCOc1cc(/C=C2/SC(=S)N(CC(=O)O)C2=O)ccc1OC(=O)c1cccs1	-2.4%	·	16.9µM*	10.4%	·	4.5%
CN1CCN(C(=O)C2=C[C@@H](C3CC3)C[C@@H](OCc3ccc(CO)cc3)O2)CC1	3.8%	·	2.5%	-5.1%	·	-5.3%
Cn1cc(Br)c(C(=O)Nc2sc3c(c2C(N)=O)CCC3)n1	12.1%	-6.9%	10.7µM*	17.7%	40.7%	22.4%
COC(=O)c1cc(-c2ccc(C)o2)nc2ccccc12	-0.2%	-0.9%	10.7µM*	0.7%	4.4%	4.2%
CC(=O)Nc1ccc(NC(=O)c2cc(-c3ccc(C)c(C)c3O)n[nH]2)cc1	-15.8%	·	5.36µM*	19.6%	·	10.0%
CCC(C)c1ccccc1N1CC(C(=O)NCCCn2nc(C)cc2C)CC1=O (stereo not given)	0.2%	·	-1.7%	3.9%	·	-3.1%
Cc1ccc(CN2CCC(CNC(=O)Nc3c(C)cccc3C)C2)cc1 (stereo not given)	·	·	-1.4%	·	-7.1%	·
NC(=O)c1cc[n+](CC(=O)NC(=O)Nc2ccccc2)cc1	3.4%	·	0.5%	-2.5%	·	-0.3%
Clc1ccc(-n2ncc3c(NCc4cccnc4)ncnc32)cc1Cl	?	·	1.07µM*	1.12µM*	·	0.501µM*
SMILES	ELG1 genotoxic	Luc counter	FLuc counter	Rab9 promoter act	SMN2 splice enh	NPC1 prom act
Cc1ccc(C(=O)Nc2sc3c(c2C(=O)O)CCC(C)C3)o1 (stereo not given)	0.7%	·	·	·	·	·
Cc1ccc(-c2cc(C(=O)Nc3ccc(S(=O)(=O)Nc4ncccn4)cc3)[nH]n2)c(O)c1C	2.9%	·	4.78µM*	2.4%	·	-1.8%
CSc1nn2c(C(F)(F)F)cc(C(F)(F)F)nc2c1C(N)=O	-0.8%	·	-1.1%	0.4%	·	-1.3%
Cc1ccc(Nc2nc3ccccc3c(=O)[nH]2)cc1C	7.8%	-0.7%	-15.4%	?	?	28.6%
CN(CC(=O)Nc1ccccc1Br)C(=O)c1cc2c(s1)CCCCC2	?	·	10.7µM*	28.9%	·	25.7%
Cc1cccc2cc(/C=C3\N=C(c4ccccc4)OC3=O)c(N3CCOCC3)nc12	-1.9%	-2.3%	2.6%	0.4%	-5.5%	-5.1%
CCOC(=O)c1ccc(N/C=C/C(=O)C(C)(C)C)cc1	?	-1.1%	3.01µM*	3.55µM*	?	3.55µM*
COc1cc(/C=C(/NC(=O)c2ccccc2Cl)C(=O)O)cc(OC)c1OC	0.4%	1.9%	-1.7%	-0.3%	-13.0%	6.7%
Nc1nc(-c2cccc(F)c2)cs1	1.8%	-6.0%	-9.4%	-1.0%	·	-1.0%
Cc1cccc(NC(=O)c2snc3c(=O)[nH]cnc23)c1	-1.8%	-5.4%	0.4%	3.3%	-11.4%	-2.0%
COc1ccc(N2CC(NC(=O)CCc3ccccc3)CC2=O)cc1OC (stereo not given)	·	·	-0.4%	·	·	·
O=S(=O)(c1ccccc1)N1c2cc(Cl)ccc2Oc2nc3ccccc3nc21	5.1%	2.2%	13.5µM*	16.9%	?	7.0%
Cc1nc(SCC(=O)N(C)C2(C#N)CCCCC2)c2ccccc2n1	-6.0%	·	23.9µM*	-8.0%	·	-0.2%
COc1ccccc1Nc1nc(-c2c(C)[nH]c3ccccc23)cs1	11.3%	-1.2%	10.7µM*	16.0%	14.1µM*	15.1%
COc1cc(CN(C(=O)c2oc3ccccc3c2C)C2CCS(=O)(=O)C2)cc(OC)c1OC (stereo not given)	·	·	-1.6%	·	12.2%	·
CCOC(=O)c1c(NC(=O)c2noc3c2CC(C(C)(C)C)CC3)sc2c1CCCC2 (stereo not given)	·	·	-16.9%	·	-0.8%	·
O=C(c1cccs1)N1CCCc2cc(NS(=O)(=O)c3cc(F)ccc3F)ccc21	·	·	-19.1%	·	·	·
COC(=O)CCC(=O)COc1ccccc1C#N	?	5.2%	-11.8%	6.2%	-3.1%	-1.1%
CCN(C(=O)c1cc2c(=O)oc3ccc(C)cc3c2s1)c1ccccc1F	·	·	0.4%	·	9.1%	·
O=C(Cn1c(/C=C/c2ccccc2)nc2ccccc21)Nc1ccc(F)cc1	?	-7.9%	4.78µM*	?	?	21.4%
CCOC(=O)Cc1ccc(NC(=O)n2ncc3c(C)cccc32)cc1	·	·	5.36µM*	·	2.9%	·
COc1ccc(NC(=O)O/N=C/c2c(C)nn(C(C)(C)C)c2C)cc1	1.64µM*	·	0.379µM*	0.316µM*	·	0.355µM*
Cc1ccc(O)c(-c2cc(-c3ccc(F)cc3)no2)c1	2.06µM*	·	0.953µM*	-33.2%	·	-32.7%
Cc1cccc(C(=O)OCC(=O)N2CC(=O)Nc3ccccc32)c1C	1.8%	·	·	·	·	·
COc1cccc(-c2noc(C3CC(=O)N(c4ccc(F)cc4)C3)n2)c1OC (stereo not given)	·	·	5.2%	·	·	·
